Laboratory results reported in publication PMC7862700, “An all-to-all approach to the identification of sequence-specific readers for epigenetic DNA modifications on cytosine”.

Columns and labels:
Test in all cases: DAPPL (digital affinity profiling via proximity ligation, sequencing); 10 mM Tris-HCl pH 7.5, 50 mM NaCl, 1 mM DTT, 4% glycerol, room temperature, 30 min; GST-TFs on glutathione beads, 16-mer random dsDNA library, 0.1% formaldehyde crosslink after washing; high values mean tight binding
Conditions in all cases: protein: recombinant; tags: N-terminal GST; dsDNA, one strand shown
ERF = molecular target: T1, ERF (Homo sapiens, UniProt P50548 1-548)
T1 sequence: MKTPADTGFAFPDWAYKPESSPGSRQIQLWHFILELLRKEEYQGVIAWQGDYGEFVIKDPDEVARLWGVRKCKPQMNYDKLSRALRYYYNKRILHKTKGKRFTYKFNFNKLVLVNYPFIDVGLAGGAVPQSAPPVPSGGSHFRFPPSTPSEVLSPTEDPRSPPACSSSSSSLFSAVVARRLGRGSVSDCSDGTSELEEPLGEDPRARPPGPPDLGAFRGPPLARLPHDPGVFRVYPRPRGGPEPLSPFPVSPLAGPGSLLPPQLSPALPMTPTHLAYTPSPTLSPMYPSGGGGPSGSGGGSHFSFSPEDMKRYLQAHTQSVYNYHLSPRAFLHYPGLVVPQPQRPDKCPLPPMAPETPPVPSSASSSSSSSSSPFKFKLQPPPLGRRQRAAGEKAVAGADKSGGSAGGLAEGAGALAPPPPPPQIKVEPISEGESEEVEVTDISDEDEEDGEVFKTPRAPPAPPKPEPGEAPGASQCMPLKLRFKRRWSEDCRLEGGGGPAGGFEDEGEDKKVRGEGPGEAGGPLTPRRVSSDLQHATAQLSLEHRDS
Summary of the method: (§1)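 GST fusions of human transcription factors were expressed in yeast and captured with glutathione beads. Once given DNA barcodes and pooled alongside a tag-only sample, they were incubated for 30 min at room temperature with 200 nmole of a random double-stranded 16-mer DNA library in Tris/NaCl/DTT/glycerol buffer, then washed, crosslinked (0.1% formaldehyde), proximity-ligated, PCR-amplified and sequenced on an Illumina NextSeq500. The binding signal of each hexamer is its read frequency for a factor divided by its frequency for the tag-only sample.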

ETV3L = molecular target: T2, ETV3L (Homo sapiens, UniProt Q6ZN32 1-361)
T2 sequence: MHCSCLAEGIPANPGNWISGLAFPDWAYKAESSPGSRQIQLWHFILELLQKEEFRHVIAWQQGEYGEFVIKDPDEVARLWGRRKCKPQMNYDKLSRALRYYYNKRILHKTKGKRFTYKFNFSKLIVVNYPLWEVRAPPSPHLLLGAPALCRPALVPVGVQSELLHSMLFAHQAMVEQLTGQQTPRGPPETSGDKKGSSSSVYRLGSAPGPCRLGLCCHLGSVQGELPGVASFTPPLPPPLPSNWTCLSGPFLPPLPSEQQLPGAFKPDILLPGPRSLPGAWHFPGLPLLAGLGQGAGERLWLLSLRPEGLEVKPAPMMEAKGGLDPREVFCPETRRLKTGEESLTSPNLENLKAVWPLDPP
Summary of the method: as §1

ETS2 = molecular target: T3, ETS2 (Homo sapiens, UniProt P15036 1-469)
T3 sequence: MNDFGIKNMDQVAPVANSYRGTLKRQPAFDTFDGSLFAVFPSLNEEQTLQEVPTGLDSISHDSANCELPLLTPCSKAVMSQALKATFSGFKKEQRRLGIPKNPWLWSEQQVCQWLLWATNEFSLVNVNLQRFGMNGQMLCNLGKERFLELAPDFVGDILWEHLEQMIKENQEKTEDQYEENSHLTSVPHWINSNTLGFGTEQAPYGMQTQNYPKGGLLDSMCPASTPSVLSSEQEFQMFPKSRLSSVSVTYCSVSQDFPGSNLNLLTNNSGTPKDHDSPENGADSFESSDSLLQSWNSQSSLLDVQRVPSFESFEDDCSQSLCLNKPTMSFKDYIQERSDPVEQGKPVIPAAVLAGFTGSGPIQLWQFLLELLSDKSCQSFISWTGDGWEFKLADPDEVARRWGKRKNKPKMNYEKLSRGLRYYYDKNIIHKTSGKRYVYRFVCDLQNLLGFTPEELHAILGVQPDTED
Summary of the method: as §1

SPDEF = molecular target: T4, SPDEF (Homo sapiens, UniProt O95238 1-335)
T4 sequence: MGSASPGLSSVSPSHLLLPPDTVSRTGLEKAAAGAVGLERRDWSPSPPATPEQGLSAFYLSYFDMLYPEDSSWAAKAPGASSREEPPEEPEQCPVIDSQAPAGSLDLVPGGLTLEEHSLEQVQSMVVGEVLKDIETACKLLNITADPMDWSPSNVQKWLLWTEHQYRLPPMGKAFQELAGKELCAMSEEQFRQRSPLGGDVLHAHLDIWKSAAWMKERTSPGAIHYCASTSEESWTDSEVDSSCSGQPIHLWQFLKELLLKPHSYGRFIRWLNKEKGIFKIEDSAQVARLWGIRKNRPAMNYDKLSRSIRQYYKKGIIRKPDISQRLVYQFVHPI
Summary of the method: as §1

ETV3 = molecular target: T5, ETV3 (Homo sapiens, UniProt P41162-2 1-143)
T5 sequence: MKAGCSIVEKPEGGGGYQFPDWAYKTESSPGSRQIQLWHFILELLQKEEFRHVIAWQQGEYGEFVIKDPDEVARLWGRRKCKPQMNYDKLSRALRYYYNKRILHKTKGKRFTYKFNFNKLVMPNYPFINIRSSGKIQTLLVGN
Summary of the method: as §1

ETV6 = ETV6 (Homo sapiens, UniProt P41212 1-452)
Summary of the method: as §1

ETV7 = molecular target: T6, ETV7 (Homo sapiens, UniProt Q9Y603 1-341)
T6 sequence: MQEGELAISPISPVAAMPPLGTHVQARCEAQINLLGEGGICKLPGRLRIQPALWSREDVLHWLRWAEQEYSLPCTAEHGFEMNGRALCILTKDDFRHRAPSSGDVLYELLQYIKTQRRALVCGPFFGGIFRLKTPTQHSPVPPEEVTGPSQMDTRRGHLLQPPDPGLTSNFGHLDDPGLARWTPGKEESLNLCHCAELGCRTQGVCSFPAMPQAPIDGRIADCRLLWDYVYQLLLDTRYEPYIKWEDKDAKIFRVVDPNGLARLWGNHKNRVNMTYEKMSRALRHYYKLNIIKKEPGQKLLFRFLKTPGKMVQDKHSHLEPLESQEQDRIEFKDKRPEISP
Summary of the method: as §1

ELF5 = molecular target: T7, ELF5 (Homo sapiens, UniProt Q9UKW6-2 1-255)
T7 sequence: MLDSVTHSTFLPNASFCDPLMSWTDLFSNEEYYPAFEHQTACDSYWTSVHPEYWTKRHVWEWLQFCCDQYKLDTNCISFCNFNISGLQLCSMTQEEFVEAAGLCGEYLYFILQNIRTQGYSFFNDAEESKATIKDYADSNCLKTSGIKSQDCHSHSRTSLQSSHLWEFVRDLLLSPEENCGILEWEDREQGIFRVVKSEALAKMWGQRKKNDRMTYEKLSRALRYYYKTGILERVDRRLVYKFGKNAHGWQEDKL
Summary of the method: as §1

Chain of ETV6 (P41212 whole entry): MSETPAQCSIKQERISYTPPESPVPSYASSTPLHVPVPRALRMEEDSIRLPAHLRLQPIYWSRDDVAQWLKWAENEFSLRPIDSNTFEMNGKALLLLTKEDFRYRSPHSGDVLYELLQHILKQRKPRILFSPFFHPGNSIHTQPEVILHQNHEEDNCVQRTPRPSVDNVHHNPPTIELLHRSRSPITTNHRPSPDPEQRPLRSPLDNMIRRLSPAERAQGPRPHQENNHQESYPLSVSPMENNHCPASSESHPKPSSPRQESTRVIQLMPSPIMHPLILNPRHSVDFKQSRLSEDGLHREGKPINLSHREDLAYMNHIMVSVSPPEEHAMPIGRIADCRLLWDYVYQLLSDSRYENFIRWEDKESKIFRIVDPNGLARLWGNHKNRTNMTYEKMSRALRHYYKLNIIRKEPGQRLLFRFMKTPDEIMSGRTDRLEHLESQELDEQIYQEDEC

Row | Sequence | binding signal (ERF) | binding signal (ETV3L) | binding signal (ETS2) | binding signal (SPDEF) | binding signal (ETV3) | binding signal (ETV6) | binding signal (ETV7) | binding signal (ELF5)
1 | GCGCCC | 1.18 fold enrichment (6-mer frequency, TF over GST control) | 1.2 fold enrichment (6-mer frequency, TF over GST control) | 1.05 fold enrichment (6-mer frequency, TF over GST control) | 1.13 fold enrichment (6-mer frequency, TF over GST control) | 1.2 fold enrichment (6-mer frequency, TF over GST control) | 1.03 fold enrichment (6-mer frequency, TF over GST control) | – | –
2 | TGGTAG | 1.11 fold enrichment (6-mer frequency, TF over GST control) | 1.02 fold enrichment (6-mer frequency, TF over GST control) | 1.04 fold enrichment (6-mer frequency, TF over GST control) | – | 1.1 fold enrichment (6-mer frequency, TF over GST control) | – | 1.18 fold enrichment (6-mer frequency, TF over GST control) | 1.1 fold enrichment (6-mer frequency, TF over GST control)
3 | TAGCTG | 1.16 fold enrichment (6-mer frequency, TF over GST control) | 1.14 fold enrichment (6-mer frequency, TF over GST control) | 1.04 fold enrichment (6-mer frequency, TF over GST control) | – | 1.23 fold enrichment (6-mer frequency, TF over GST control) | 1.2 fold enrichment (6-mer frequency, TF over GST control) | 1.15 fold enrichment (6-mer frequency, TF over GST control) | 1.13 fold enrichment (6-mer frequency, TF over GST control)
4 | GCGCCT | 1.05 fold enrichment (6-mer frequency, TF over GST control) | 1.07 fold enrichment (6-mer frequency, TF over GST control) | 1.02 fold enrichment (6-mer frequency, TF over GST control) | – | 1.1 fold enrichment (6-mer frequency, TF over GST control) | 1.12 fold enrichment (6-mer frequency, TF over GST control) | 1.06 fold enrichment (6-mer frequency, TF over GST control) | 1.04 fold enrichment (6-mer frequency, TF over GST control)
5 | GTTTGG | 1.11 fold enrichment (6-mer frequency, TF over GST control) | 1.09 fold enrichment (6-mer frequency, TF over GST control) | 1.07 fold enrichment (6-mer frequency, TF over GST control) | – | 1.1 fold enrichment (6-mer frequency, TF over GST control) | – | 1.12 fold enrichment (6-mer frequency, TF over GST control) | 1.1 fold enrichment (6-mer frequency, TF over GST control)
6 | TGATCG | 1.24 fold enrichment (6-mer frequency, TF over GST control) | 1.09 fold enrichment (6-mer frequency, TF over GST control) | 1.03 fold enrichment (6-mer frequency, TF over GST control) | – | 1.11 fold enrichment (6-mer frequency, TF over GST control) | 1.12 fold enrichment (6-mer frequency, TF over GST control) | 1.03 fold enrichment (6-mer frequency, TF over GST control) | 1.04 fold enrichment (6-mer frequency, TF over GST control)
7 | CCCATG | 1.14 fold enrichment (6-mer frequency, TF over GST control) | 1.11 fold enrichment (6-mer frequency, TF over GST control) | 1.02 fold enrichment (6-mer frequency, TF over GST control) | 1.1 fold enrichment (6-mer frequency, TF over GST control) | 1.14 fold enrichment (6-mer frequency, TF over GST control) | 1.12 fold enrichment (6-mer frequency, TF over GST control) | – | –
8 | TAGCAG | 1.11 fold enrichment (6-mer frequency, TF over GST control) | 1.07 fold enrichment (6-mer frequency, TF over GST control) | 1.02 fold enrichment (6-mer frequency, TF over GST control) | – | – | – | 1.07 fold enrichment (6-mer frequency, TF over GST control) | 1.05 fold enrichment (6-mer frequency, TF over GST control)
9 | AATCGC | 1.01 fold enrichment (6-mer frequency, TF over GST control) | 1.05 fold enrichment (6-mer frequency, TF over GST control) | 1.17 fold enrichment (6-mer frequency, TF over GST control) | – | 1.08 fold enrichment (6-mer frequency, TF over GST control) | 1.17 fold enrichment (6-mer frequency, TF over GST control) | 1.07 fold enrichment (6-mer frequency, TF over GST control) | 1.1 fold enrichment (6-mer frequency, TF over GST control)
10 | AAGCGA | 1.02 fold enrichment (6-mer frequency, TF over GST control) | 1.02 fold enrichment (6-mer frequency, TF over GST control) | 1.05 fold enrichment (6-mer frequency, TF over GST control) | – | 1.12 fold enrichment (6-mer frequency, TF over GST control) | 1.05 fold enrichment (6-mer frequency, TF over GST control) | 1.09 fold enrichment (6-mer frequency, TF over GST control) | 1.07 fold enrichment (6-mer frequency, TF over GST control)
11 | TTGAGG | 1.12 fold enrichment (6-mer frequency, TF over GST control) | 1.03 fold enrichment (6-mer frequency, TF over GST control) | 1.04 fold enrichment (6-mer frequency, TF over GST control) | – | 1.12 fold enrichment (6-mer frequency, TF over GST control) | 1.13 fold enrichment (6-mer frequency, TF over GST control) | 1.03 fold enrichment (6-mer frequency, TF over GST control) | 1.11 fold enrichment (6-mer frequency, TF over GST control)
12 | GCTGGC | 1.12 fold enrichment (6-mer frequency, TF over GST control) | 1.04 fold enrichment (6-mer frequency, TF over GST control) | 1.04 fold enrichment (6-mer frequency, TF over GST control) | – | 1.1 fold enrichment (6-mer frequency, TF over GST control) | 1.02 fold enrichment (6-mer frequency, TF over GST control) | 1.12 fold enrichment (6-mer frequency, TF over GST control) | 1 fold enrichment (6-mer frequency, TF over GST control)
13 | GCTGAC | 1.08 fold enrichment (6-mer frequency, TF over GST control) | 1.09 fold enrichment (6-mer frequency, TF over GST control) | 1.11 fold enrichment (6-mer frequency, TF over GST control) | – | 1.17 fold enrichment (6-mer frequency, TF over GST control) | 1 fold enrichment (6-mer frequency, TF over GST control) | 1.12 fold enrichment (6-mer frequency, TF over GST control) | 1.05 fold enrichment (6-mer frequency, TF over GST control)
14 | TAGTGC | 1.12 fold enrichment (6-mer frequency, TF over GST control) | 1.05 fold enrichment (6-mer frequency, TF over GST control) | 1.08 fold enrichment (6-mer frequency, TF over GST control) | 1.06 fold enrichment (6-mer frequency, TF over GST control) | 1.05 fold enrichment (6-mer frequency, TF over GST control) | 1.12 fold enrichment (6-mer frequency, TF over GST control) | – | –
15 | TTTAGT | 1.03 fold enrichment (6-mer frequency, TF over GST control) | 1.09 fold enrichment (6-mer frequency, TF over GST control) | 1.04 fold enrichment (6-mer frequency, TF over GST control) | 1.04 fold enrichment (6-mer frequency, TF over GST control) | 1.11 fold enrichment (6-mer frequency, TF over GST control) | 1.12 fold enrichment (6-mer frequency, TF over GST control) | – | –
